Some test systems named below: MELK; MERTK; MET; MKK7; MKNK1; MKNK2; MLK2; MLK3; MRCKA; MST1R.
Common to all, as to details: concentration: 1 μM, replicates: in singlicate; n = 1
In the next assay the test system is T1, MEK2.
T1 construct: gene MAP2K2

A further assay relates to T2, MEK3.
T2 construct: gene MAP2K3

Another assay has as its system T3, MEK4.
T3 construct: gene MAP2K4

The next assay concerns T4, MEK5.
T4 construct: gene MAP2K5

Another assay has as its system T5, MEK6.
T5 construct: gene MAP2K6

For the next assay, the system named is T6, MINK.
T6 construct: gene MINK1

The test system of another assay is T7, MLCK.
T7 construct: gene MYLK3

A further assay concerns T8, MLK1.
T8 construct: gene MAP3K9

The test system of a further assay is T9, MRCKB.
T9 construct: gene CDC42BPB

The subject of a further assay is T10, MST1.
T10 construct: gene STK4

The record followed here is article PMC5540273 (PLoS ONE, 2017).
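Note: KINOMEscan kinase panel screen.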

Turning to `CN(C)CCN(C)C(=O)c1cc(-c2ccncc2)c(-c2ccc(Cl)c(O)c2)o1.Cl.Cl` [SB-710397], the “%Inh” value worked out at 0% in the assay with MEK2; 0% with MEK3; 0% with MEK4; 48% with MEK5; 0% with MEK6; 9% with MELK. Also, the “%Inh” value came out at 24% in the assay on MERTK; 0% in the assay on MET; 46% with MINK; 14% in the assay with MKK7; 2% with MKNK1; 1% in the assay on MKNK2. For the same compound, the “%Inh” value in the assay on MLCK came out at 12%; with MLK1, 0%; in the assay with MLK2, 0%; in the assay on MLK3, 0%; in the assay with MRCKA, 17%; with MRCKB, 2%. In addition, the “%Inh” value with MST1R is listed as 42%; with MST1, 0%.
Regarding `Cc1cccc(-c2nc(Nc3cccc(C(N)=O)c3)c3ccccc3n2)n1` [GW876019], the “%Inh” value in the assay with MEK2 was 27%; with MEK3, 14%; in the assay with MEK4, 0%; with MEK5, 20%; with MEK6, 0%; with MELK, 24%. The “%Inh” value in the assay with MERTK is listed as 11%; in the assay on MET, 19%; in the assay with MINK it was 5%; in the assay on MKK7, 0%; with MKNK1, 0%; in the assay on MKNK2, 0%. The “%Inh” value in the assay on MLCK is listed as 0%; with MLK1 it was 4%; in the assay with MLK2 it was 0%; with MLK3 it was 0%; in the assay on MRCKA, 38%; with MRCKB, 32%. Further, the figures for the “%Inh” value in the assay with MST1R and in the assay with MST1 were 0% and 31%, respectively.
Consider `O=C(O)COc1ncnc2cc(-c3ccc4[nH]ncc4c3)sc12`, for which the “%Inh” value came out at 7% with MEK2; 17% in the assay on MEK3; 37% in the assay with MEK4; 38% in the assay on MEK5; 0% in the assay on MEK6; 21% in the assay on MELK. Further, the “%Inh” value with MERTK is given as 0%; in the assay on MET it was 1%; in the assay on MINK it was 12%; with MKK7, 0%; with MKNK1 it was 8%; with MKNK2 it was 13%. For the same compound, the “%Inh” value in the assay with MLCK was determined as 1%; in the assay on MLK1, 10%; in the assay with MLK2, 4%; in the assay on MLK3, 0%; in the assay on MRCKA it was 0%; in the assay on MRCKB, 0%. Also, the results for the “%Inh” value in the assay on MST1R and with MST1 were 25% and 73%, respectively.
`Cl.c1ccc(-c2n[nH]cc2-c2ccnc(-c3ccc(CN4CCOCC4)cc3)c2)nc1` [GW776245]: the “%Inh” value with MEK2 stood at 49%; in the assay with MEK3, 0%; with MEK4, 27%; in the assay on MEK5, 5%; with MEK6, 0%; with MELK, 5%. The “%Inh” value is given as 8% with MERTK; 16% in the assay with MET; 8% with MINK; 0% with MKK7; 1% with MKNK1; 0% in the assay with MKNK2. The “%Inh” value worked out at 0% in the assay with MLCK; 13% in the assay on MLK1; 25% in the assay with MLK2; 10% in the assay with MLK3; 29% in the assay with MRCKA; 0% in the assay on MRCKB. Moreover, the results for the “%Inh” value with MST1R and with MST1 were 0% and 21%, respectively.
`COC(=O)c1c(-c2ccccc2)c2cc(C(=O)O)ccc2c(=O)n1Cc1ccccc1`: the “%Inh” value was 10% with MEK2; 7% in the assay on MEK3; 0% in the assay on MEK4; 4% in the assay with MEK5; 0% in the assay with MEK6; 0% in the assay with MELK. For the same compound, the “%Inh” value with MERTK, in the assay with MET, in the assay with MINK, in the assay on MKK7, in the assay with MKNK1 and in the assay with MKNK2 was 0% each time. Moreover, the “%Inh” value was determined as 0% in the assay with MLCK; 41% with MLK1; 14% with MLK2; 0% with MLK3; 0% with MRCKA; 0% in the assay with MRCKB. For the same compound, the entries for the “%Inh” value with MST1R and with MST1 were 19% and 0%, respectively.
On to `Cc1ccc(NC(=O)Nc2cccc(Cl)c2)cc1-c1ccc(C(=O)Nc2ccncc2)cc1` [GSK1398468], for which the “%Inh” value came out at 0% in the assay with MEK2; 0% in the assay with MEK3; 38% with MEK4; 11% in the assay on MEK5; 0% with MEK6; 0% in the assay with MELK. For the same compound, the “%Inh” value in the assay with MERTK is 0%; in the assay on MET, 0%; in the assay with MINK, 14%; in the assay on MKK7, 30%; with MKNK1, 6%; in the assay with MKNK2, 4%. The “%Inh” value with MLCK turned out to be 0%; with MLK1, 0%; in the assay on MLK2, 0%; in the assay with MLK3 it was 0%; in the assay on MRCKA, 19%; with MRCKB, 0%. Also, the entries for the “%Inh” value in the assay with MST1R and in the assay on MST1 were 34% and 1%, respectively.
As to `Cn1cncc1-c1ccc2ncnc(Nc3ccc(OCc4ccccc4)cc3)c2c1` [GW320571], the “%Inh” value in the assay with MEK2 stood at 0%; in the assay on MEK3, 0%; in the assay on MEK4 it was 35%; in the assay with MEK5, 93.7%; in the assay with MEK6, 0%; with MELK, 15%. Moreover, the “%Inh” value turned out to be 2% in the assay with MERTK; 11% with MET; 0% in the assay on MINK; 15% in the assay with MKK7; 24% in the assay on MKNK1; 27% with MKNK2. Besides, the “%Inh” value with MLCK was 7%; in the assay with MLK1, 8%; in the assay on MLK2, 26%; in the assay on MLK3 it was 20%; in the assay with MRCKA it was 8%; with MRCKB, 17%. The “%Inh” value was found to be 29% with MST1R and 14% in the assay on MST1.
Regarding `NC(=O)c1nnc2ccccc2c1N`, the “%Inh” value with MEK2 was determined as 47%; in the assay with MEK3, 46%; in the assay on MEK4, 17%; in the assay with MEK5, 34%; in the assay on MEK6, 0%; with MELK, 9%. The “%Inh” value in the assay with MERTK was 0%; in the assay with MET, 16%; in the assay with MINK it was 38%; in the assay with MKK7 it was 0%; in the assay on MKNK1, 12%; in the assay on MKNK2, 0%. Further, the “%Inh” value with MLCK came out at 0%; with MLK1, 84%; in the assay on MLK2, 0%; in the assay with MLK3, 0%; in the assay with MRCKA, 0%; in the assay with MRCKB it was 0%. In addition, the “%Inh” value in the assay with MST1R was 10%; with MST1 it was 4%.
`COc1cc(Nc2nccc(N3CCC(NC(=O)Nc4cc(C)ccc4C)C3)n2)cc(OC)c1OC` (centres unmarked) [GSK1379762]: the “%Inh” value in the assay on MEK2 was 0%; with MEK3, 0%; with MEK4, 7%; in the assay with MEK5, 99.8%; with MEK6 it was 0%; in the assay with MELK, 5%. In addition, the “%Inh” value in the assay on MERTK turned out to be 51%; in the assay on MET, 42%; in the assay with MINK, 0%; in the assay on MKK7, 0%; in the assay on MKNK1, 9%; in the assay on MKNK2, 37%. The “%Inh” value with MLCK was determined as 0%; in the assay with MLK1, 25%; in the assay on MLK2 it was 4%; in the assay on MLK3 it was 23%; with MRCKA, 0%; with MRCKB, 0%. Moreover, the results for the “%Inh” value in the assay with MST1R and with MST1 were 52% and 13%, respectively.
With `CCn1c(-c2ccccn2)nc2cnccc21` [SB-736398], the “%Inh” value in the assay with MEK2 is recorded as 0%; in the assay on MEK3 it was 0%; with MEK4, 19%; in the assay on MEK5 it was 12%; in the assay with MEK6, 100%; in the assay with MELK, 22%. For the same compound, the “%Inh” value in the assay with MERTK worked out at 0%; with MET, 15%; in the assay on MINK, 0%; with MKK7, 0%; in the assay on MKNK1, 26%; with MKNK2 it was 24%. In addition, the “%Inh” value was found to be 0% in the assay with MLCK; 12% in the assay on MLK1; 0% with MLK2; 7% in the assay with MLK3; 14% in the assay with MRCKA; 0% with MRCKB. The “%Inh” value stood at 47% in the assay with MST1R and 29% with MST1.
